According to PubChem BioAssay:
Activity calls are given as the source filed them.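 How the source made its calls, unless noted: active means compound raises GLP1 secretion from the human gut endocrine cells, with no numeric limit stated; inactive means the rest.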

What was measured:
[1] = Wnt pathway potentiators raising nuclear beta-catenin – imaging, WNT3A-conditioned medium, mouse C2C12, NPC library, primary screen (AID 1117326; in the data active means nuclear beta-catenin stimulation mostly above about 4.2%, no sharp cut-off; inactive means mostly below about 10%; further: reference of the scale not given here); conditions: stronger effect = higher value
[2] = stimulators of insulin release from INS-1E, primary screen, cell-based, 5 mM glucose, NPC library (AID 1117329;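 active means compound raises insulin release from rat beta cells at 5 mM glucose, no numeric limit stated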; further: reference of the scale not given here); conditions: rat INS-1E insulin secretion, at 10 µM, stronger effect = higher value
[3] = growth inhibition of GSK3B-pretreated HCT116 cells – cell-based, CellTiter-Glo, 0.2 to 20 µM (AID 1117336;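 active means compounds lowering colon cancer cell viability after pretreatment blocking the GSK3B kinase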); conditions: HCT116 viability after GSK3B inhibitor, at 20 µM, stronger effect = higher value
[4] = inhibition of endothelial tube formation, primary screen, imaging, VEGF stimulated, CD31 staining, tube area, NPC library (AID 1117340;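 active means compound that reduces growth-factor-driven endothelial tube area in a mixed cell culture, no cutoff stated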); conditions: VEGF-stimulated ADSC/ECFC co-culture, at 10 µM, stronger effect = higher value
[5] = GLP1 release stimulators, primary, NCI-H716, NPC library (AID 1117341); conditions: NCI-H716 cells, at 10 µM, stronger effect = higher value; further: reference of the scale not given here
[6] = HCT116 colon cancer cell growth inhibition, primary screen, CellTiter-Glo luminescence, NPC library (AID 1117342;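 active means compounds that lower survival of HCT116 colon cancer cells in the luminescence readout, no numeric limit stated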); conditions: at 20 µM (top of the series)
[7] = reduced SW480 viability measured with CellTiter-Glo, NPC library, primary (AID 1117343;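 active means compounds that lower viability of the colon cancer cells in the luminescence readout, with no numeric limit stated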); conditions: CellTiter-Glo luminescence; at 20 µM (top of the series)
[8] = NPC library primary testing for decreased DLD-1 cell viability via CellTiter-Glo (AID 1117346;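 active means compounds that lower survival of DLD-1 colon cancer cells in the luminescence readout, no cutoff given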); conditions: DLD-1 viability, CellTiter-Glo luminescence; at 20 µM (top of the series)

SMILES	nuclear beta-catenin stimulation ([1]; at 10 µM)	nuclear beta-catenin stimulation ([1]; stimulation, at 2 µM) [%]	insulin secretion stimulation [2]	viability decrease [3]	tube area decrease [4]	GLP1 secretion stimulation [5]	inhibition of viability [6]	viability decrease (inhibition) [7]	viability decrease (inhibition) [8]
Nc1ccc(O)cc1	18.2% (inactive)	2	1% (inactive)	99.1% (active)	60.9% (active)	-3.8% (inactive)	99.3% (active)	102% (active)	62.6% (active)
CC(C)(C)c1nnc(NS(=O)(=O)c2ccccc2)s1	0.7% (inactive)	1.5	33.5% (active)	-0.1% (inactive)	17.7% (inactive)	-0.5% (inactive)	-5.8% (inactive)	-1.2% (inactive)	-7% (inactive)
O=C1CCCc2c(O)cccc21	1.1% (inactive)	2.2	0.3% (inactive)	1% (inactive)	19.3% (inactive)	2.2% (inactive)	11.4% (inactive)	12.5% (inactive)	-7.2% (inactive)
Nc1c(I)cc(I)c(C(=O)N(CCC(=O)O)c2ccccc2)c1I	1.2% (inactive)	-0.2	1.9% (inactive)	-9.8% (inactive)	-5.2% (inactive)	-5.3% (inactive)	-9.4% (inactive)	7.8% (active)	-9.8% (inactive)
O=C(O)Cc1ccc2c(c1)C(=O)c1ccccc1CO2	0.5% (inactive)	0.6	0.2% (inactive)	-4.5% (inactive)	-16.2% (inactive)	1.7% (inactive)	-7.1% (inactive)	-5.2% (inactive)	-10.1% (inactive)
Cn1cc(C(=O)[C@@H]2CCc3nc[nH]c3C2)c2ccccc21	2.4% (inactive)	-0.1	5.1% (inactive)	2.2% (inactive)	17.2% (inactive)	0.6% (inactive)	-2.5% (inactive)	11.2% (inactive)	-4.05% (inactive)
Cc1cc(O)c(Cl)c(C)c1Cl	0.8% (inactive)	-0.1	-1.8% (inactive)	-24.1% (inactive)	7.2% (inactive)	-2% (inactive)	-6.7% (inactive)	-0.8% (inactive)	-12.3% (inactive)
CCN(CC)CCNC(=O)COc1ccc(Cl)cc1	-2.4% (inactive)	-0.4	0.9% (inactive)	-9.5% (inactive)	-3.5% (inactive)	-4.5% (inactive)	22.7% (inactive)	34.2% (inactive)	0.6% (inactive)
O=C(O)Cn1cnnn1	0.5% (inactive)	-0.1	-0.9% (inactive)	-1.1% (inactive)	-3.2% (inactive)	3.3% (inactive)	4.9% (inactive)	-14.8% (inactive)	6% (inactive)
O=c1[nH]sc2cc(Cl)ccc12	15.5% (inactive)	7.8	-2.7% (inactive)	58.1% (active)	89.7% (active)	45% (active)	20.5% (inactive)	157% (active)	63.5% (active)
COc1ccc2nc(SCc3ncc(C)c(OC)c3C)[nH]c2c1	1.9% (inactive)	0.8	3.1% (inactive)	1% (inactive)	24.8% (inactive)	1.6% (inactive)	26.8% (inactive)	-12.2% (inactive)	-6.1% (inactive)
CCCCS(=O)(=O)N[C@@H](Cc1ccc(OCCCCC2CCNCC2)cc1)C(=O)O	1.1% (inactive)	-1.6	0.7% (inactive)	96.5% (active)	-5.9% (inactive)	5.3% (inactive)	72.5% (active)	64.5% (active)	50.1% (active)
O=C(CCN1CCC(c2ccccc2)C1)c1ccc2c(c1)OCCO2 (configuration not stated)	12.8% (inactive)	0.5	0% (inactive)	11.6% (inactive)	17% (active)	1.4% (inactive)	-10.2% (inactive)	158% (active)	101% (active)
CCCCC(=O)O[C@H]1CC[C@H]2[C@@H]3CCc4cc(O)ccc4[C@@H]3CC[C@]12C	-0.4% (inactive)	-0.3	1.2% (inactive)	99.1% (active)	108% (active)	-4.2% (inactive)	91.3% (active)	103% (active)	74.4% (active)
O=C(CCN1CCN2CCCC2C1)N1c2ccccc2Sc2ccc(Cl)cc21 (configuration not stated)	1.1% (inactive)	0.2	63.8% (active)	49.9% (inactive)	8% (inactive)	8.5% (inactive)	61.4% (active)	99.3% (active)	49.5% (inactive)
CCOC(=O)c1c(N)sc2c1CCN(Cc1ccccc1)C2	0.4% (inactive)	0.3	-0.1% (inactive)	21.9% (inactive)	33.8% (inactive)	0.5% (inactive)	47.3% (inactive)	84.1% (active)	31.8% (active)
OCCCc1ccccc1	1.8% (inactive)	4.5	3.2% (inactive)	9.55% (inactive)	-11.1% (inactive)	4.3% (inactive)	-1.15% (inactive)	-15.8% (active)	7.85% (inactive)

SMILES	nuclear beta-catenin stimulation ([1]; at 10 µM)	nuclear beta-catenin stimulation ([1]; stimulation, at 2 µM) [%]	insulin secretion stimulation [2]	viability decrease [3]	tube area decrease [4]	GLP1 secretion stimulation [5]	inhibition of viability [6]	viability decrease (inhibition) [7]	viability decrease (inhibition) [8]
Oc1ccccc1C=NCc1ccccc1	-0.8% (inactive)	-0.6	-2.2% (inactive)	0.9% (inactive)	-29.7% (inactive)	3.8% (inactive)	0.1% (inactive)	13.6% (inactive)	0.75% (inactive)
Cc1ccccc1N1CCN(CCc2nnc3n2CCCC3)CC1	-0.3% (inactive)	0	0.9% (inactive)	25.8% (inactive)	-13.2% (inactive)	0.9% (inactive)	6.7% (inactive)	4.9% (inactive)	7.3% (inactive)
O=C(OCC(COC(=O)c1cccnc1)(COC(=O)c1cccnc1)COC(=O)c1cccnc1)c1cccnc1	-0.6% (inactive)	-0.3	1.6% (inactive)	-13.3% (inactive)	-11.4% (inactive)	0.8% (inactive)	17.4% (inactive)	-4.3% (inactive)	-2.7% (inactive)
Cc1c(C)n(Cc2ccccc2)c2ccc(C(=O)OCCN(C)C)cc12	12.1% (inactive)	-0.2	79.2% (active)	90.9% (active)	29.5% (inactive)	10.7% (inactive)	98.9% (active)	88.7% (active)	95% (active)
Cc1ccc(O)c2ncccc12	30.3% (inactive)	2.4	-2% (inactive)	16.6% (inactive)	5.7% (inactive)	2.8% (inactive)	33% (inactive)	27% (inactive)	4.9% (inactive)
CCC(=O)O[C@]1(C(=O)COC)[C@@H](C)C[C@H]2[C@@H]3CCC4=CC(=O)C=C[C@]4(C)C3(F)[C@@H](O)C[C@@]21C (some centres not stated)	1.5% (inactive)	0.5	1.1% (inactive)	-69.2% (inactive)	6.6% (inactive)	-0.3% (inactive)	-4.8% (inactive)	6% (inactive)	-2.9% (inactive)
CCc1nnc(NS(=O)(=O)c2ccc(N)cc2)s1	-0.1% (inactive)	2	-0.8% (inactive)	5.1% (inactive)	-5.1% (inactive)	-0.1% (inactive)	-13.8% (inactive)	4.4% (inactive)	-18.9% (inactive)
O=C(O)CCC(=O)O	0% (inactive)	0.2	-1% (inactive)	-5.25% (inactive)	-24.1% (inactive)	1.6% (inactive)	-15.8% (inactive)	10% (inactive)	-6.5% (inactive)
O=C(O)Cc1cn(-c2ccccc2)nc1-c1ccc(Cl)cc1	8.7% (inactive)	1.2	0.6% (inactive)	20.4% (inactive)	-3.1% (inactive)	-0.7% (inactive)	16.8% (inactive)	16.1% (active)	7.8% (inactive)
CCc1cc(S(=O)(=O)O)c2cc(C(C)C)cccc1-2	-0.2% (inactive)	-2.2	0.1% (inactive)	-5.3% (inactive)	-12.6% (inactive)	-20.6% (inactive)	1.1% (inactive)	-19% (inactive)	-14.2% (inactive)
CCN(CC)c1ccc(C(=C2C=CC(=[N+](CC)CC)C=C2)c2cc(S(=O)(=O)O)ccc2S(=O)(=O)[O-])cc1	0.8% (inactive)	4.4	1.5% (inactive)	1.1% (inactive)	10.6% (inactive)	-12.8% (inactive)	20.3% (inactive)	52.8% (active)	13% (inactive)
O=C1C(c2[nH]c3ccc(S(=O)(=O)O)cc3c2O)=Nc2ccc(S(=O)(=O)O)cc21	-1.7% (inactive)	-0.3	5.5% (inactive)	23.1% (inactive)	-3.9% (inactive)	3% (inactive)	11.5% (inactive)	13.9% (inactive)	7% (inactive)
Cc1cc(CCCOc2c(C)cc(-c3noc(C(F)(F)F)n3)cc2C)on1	9.7% (inactive)	-3.5	-0.2% (inactive)	46.3% (inactive)	-0.1% (inactive)	-4.1% (inactive)	68.5% (active)	45.6% (inactive)	71.8% (active)
CC1(C)OC(=O)Nc2ccc(Br)cc21	3% (inactive)	-1	6.1% (inactive)	9.6% (inactive)	13.5% (inactive)	-2% (inactive)	-4.8% (inactive)	20.9% (inactive)	2.5% (inactive)
CN(C)c1ccc(C(=C2C=CC(=[N+](C)C)C=C2)c2ccccc2)cc1	4.5% (active)	63.1	0.2% (inactive)	100% (active)	109% (active)	0.7% (inactive)	99.7% (active)	102% (active)	102% (active)
Oc1ccc(Cl)cc1Sc1cc(Cl)ccc1O	4.4% (inactive)	0	4.5% (inactive)	100% (active)	101% (active)	47.3% (active)	102% (active)	122% (active)	103% (active)
